PubChem BioAssay (NCI)
Compounds without any hit were thinned out: in the full panel of roughly 79,000, 15% have a hit. Calls of active or inactive are those of the source. Rule as the data show it: active = growth inhibition above about 70%; inactive = the rest.

Columns and labels:
[1] = NCI Yeast Anticancer Drug Screen. Data for the rad50 strain (AID 155);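 also: 0% = growth of vehicle-only cultures of the same strain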; settings: S. cerevisiae rad50 strain growth inhibition, stronger effect = higher value
How it was run: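 Inhibition values express reduced yeast growth in compound-treated cultures relative to vehicle-treated controls.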

[2] = NCI Yeast Anticancer Drug Screen. Data for the mec2-1 strain (AID 157); settings: S. cerevisiae mec2-1 strain, stronger effect = higher value
How it was run: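 Using mec2-1 yeast: add compound, measure growth, express inhibition versus vehicle-treated cultures.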

[3] = NCI Yeast Anticancer Drug Screen. Data for the sgs1 mgt1 strain (AID 161);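 also: 0% = growth of cultures given vehicle only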; settings: S. cerevisiae sgs1 mgt1 strain, stronger effect = higher value
How it was run: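 This yeast growth screen uses a strain with defined DNA-repair lesions; compound-treated growth is compared with vehicle-treated growth.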

[4] = NCI Yeast Anticancer Drug Screen. Data for the cln2 rad14 strain (AID 165);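 also: 0% = growth equal to vehicle treated cultures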; settings: S. cerevisiae cln2 rad14 strain, stronger effect = higher value
How it was run: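 Yeast strain cln2 rad14, bearing defects in cell cycle control and DNA repair, serves as the test system; values reflect growth inhibition compared with vehicle.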

[5] = NCI Yeast Anticancer Drug Screen. Data for the bub3 strain (AID 167); settings: S. cerevisiae bub3 mutant strain, stronger effect = higher value
How it was run: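 Steps: expose the mutant yeast strain to compound; grow alongside vehicle-treated cultures; measure growth; express inhibition against the vehicle cultures.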

[6] = NCI Yeast Anticancer Drug Screen. Data for the mlh1 rad18 strain (AID 175); settings: S. cerevisiae mlh1 rad18 strain growth inhibition, stronger effect = higher value
How it was run: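 Steps: expose repair-defective yeast to compound; measure growth; express inhibition against vehicle-treated controls.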

[7] = at 5.0 µM (retest, dose inferred, filed as 0.5)
[8] = at 50.0 µM (retest, dose inferred, filed as 5.0)

Measured: growth inhibition

Nc1cccc2c(O)cccc12
inactive: [1]; [7] -1% | [1]; [8] 21% | [1]; at 50.0 µM 21.6% | [2]; [7] 3% | [2]; [8] 18% | [2]; at 50.0 µM 9.3% | [3]; [7] -1% | [3]; [8] 15% | [3]; at 50.0 µM 20.8% | [4]; [7] 2% | [4]; [8] 12% | [4]; at 50.0 µM 44.2% | [5]; [7] 2% | [5]; [8] 15% | [5]; at 50.0 µM 8.55% | [6]; [7] -2% | [6]; [8] 28% | [6]; at 50.0 µM 50.2%

CC(=O)Nc1ccc(C(C)(C)c2ccc(C)cc2)cc1
active: [1]; [8] 95% | [2]; [8] 98% | [3]; [8] 96% | [4]; [8] 96% | [5]; [8] 97% | [6]; [8] 96%
inactive: [1]; [7] 0% | [1]; at 50.0 µM -4.5% | [2]; [7] 0% | [2]; at 50.0 µM -12.2% | [3]; [7] -1% | [3]; at 50.0 µM 24.1% | [4]; [7] 2% | [4]; at 50.0 µM 3.75% | [5]; [7] 4% | [5]; at 50.0 µM 57.5% | [6]; [7] -1% | [6]; at 50.0 µM -2.15%

CC1CN(CCCN2c3ccccc3Sc3ccc(Cl)cc32)C(C)(C)C1 (stereo not given)
active: [1]; [8] 99% | [1]; at 50.0 µM 99.7% | [2]; [8] 100% | [2]; at 50.0 µM 99.8% | [3]; [8] 100% | [3]; at 50.0 µM 99.8% | [4]; [8] 99% | [4]; at 50.0 µM 99.3% | [5]; [8] 100% | [5]; at 50.0 µM 99.3% | [6]; [8] 99% | [6]; at 50.0 µM 99.8%
inactive: [1]; [7] 1% | [2]; [7] 5% | [3]; [7] 17% | [4]; [7] 10% | [5]; [7] 21% | [6]; [7] 9%

CCN(CC)c1c(C(=O)/C=C/c2ccc(F)cc2)c(-c2ccccc2)nn(C)c1=O
active: [1]; at 50.0 µM 87.9% | [2]; at 50.0 µM 90.6% | [3]; at 50.0 µM 70.5% | [4]; at 50.0 µM 90.3% | [5]; at 50.0 µM 90.3% | [6]; at 50.0 µM 86.2%
inactive: [1]; [7] 29% | [1]; [8] 29% | [2]; [7] 2% | [2]; [8] 2% | [3]; [7] 12% | [3]; [8] 12% | [4]; [7] 16% | [4]; [8] 16% | [5]; [7] -3% | [5]; [8] -3% | [6]; [7] 1% | [6]; [8] 1%

Cn1c(-c2ccccc2)c(CCNC(=O)C2CCC2)c2ccccc21
inactive: [1]; [7] 18% | [1]; [8] 18% | [2]; [7] 14% | [2]; [8] 14% | [3]; [7] 12% | [3]; [8] 12% | [4]; [7] 7% | [4]; [8] 7% | [5]; [7] 11% | [5]; [8] 11% | [6]; [7] 18% | [6]; [8] 18%
active: [1]; at 50.0 µM 81.2% | [2]; at 50.0 µM 86% | [3]; at 50.0 µM 79.2% | [4]; at 50.0 µM 77.3% | [5]; at 50.0 µM 79.2% | [6]; at 50.0 µM 75.2%

COc1ccc(-c2n[nH]c(C(F)(F)F)c2N=NN(C)C)cc1OC
active: [1]; [7] 97% | [1]; [8] 98% | [1]; at 50.0 µM 98.9% | [2]; [7] 99% | [2]; [8] 99% | [2]; at 50.0 µM 99.5% | [3]; [7] 99% | [3]; [8] 99% | [3]; at 50.0 µM 99.4% | [4]; [7] 99% | [4]; [8] 99% | [4]; at 50.0 µM 99.4% | [5]; [7] 99% | [5]; [8] 99% | [5]; at 50.0 µM 99.4% | [6]; [7] 99% | [6]; [8] 99% | [6]; at 50.0 µM 99.6%

Nc1ccc([N+](=O)[O-])cc1Nc1c2ccccc2nc2ccccc12
inactive: [1]; [7] 5% | [1]; [8] 15% | [2]; [7] 2% | [2]; [8] 5% | [2]; at 50.0 µM 17.7% | [3]; [7] 1% | [3]; [8] 27% | [3]; at 50.0 µM 40% | [4]; [7] -1% | [4]; [8] 34% | [4]; at 50.0 µM -6.85% | [5]; [7] -4% | [5]; [8] 17% | [5]; at 50.0 µM -43.4% | [6]; [7] 2% | [6]; [8] 37% | [6]; at 50.0 µM 31.4%
active: [1]; at 50.0 µM 82.3%

Oc1cccc2c(Br)ccnc12
active: [1]; [8] 100% | [1]; at 50.0 µM 87% | [2]; [8] 99% | [2]; at 50.0 µM 92% | [3]; [8] 99% | [3]; at 50.0 µM 85% | [4]; [8] 99% | [4]; at 50.0 µM 87.8% | [5]; [8] 99% | [5]; at 50.0 µM 87.2% | [6]; [8] 99% | [6]; at 50.0 µM 81.8%
inactive: [1]; [7] -5% | [2]; [7] -21% | [3]; [7] -33% | [4]; [7] -5% | [5]; [7] -29% | [6]; [7] 15%

NN(Cc1ccccc1)c1ccccc1
active: [1]; [8] 83% | [1]; at 50.0 µM 89.3% | [2]; [8] 87% | [2]; at 50.0 µM 91.7% | [3]; [8] 100% | [3]; at 50.0 µM 91.8% | [4]; [8] 99% | [4]; at 50.0 µM 90% | [5]; [8] 99% | [5]; at 50.0 µM 90.5% | [6]; [8] 77% | [6]; at 50.0 µM 88.6%
inactive: [1]; [7] 50% | [2]; [7] 47% | [3]; [7] 20% | [4]; [7] 43% | [5]; [7] 40% | [6]; [7] 27%

COc1ccccc1NC(c1ccccc1)c1ccc2cccnc2c1O (stereo not given)
inactive: [1]; [7] 2% | [1]; [8] 50% | [2]; [7] 3% | [2]; [8] 60% | [2]; at 50.0 µM 49.2% | [3]; [7] 7% | [3]; [8] 45% | [4]; [7] -7% | [4]; [8] -1% | [4]; at 50.0 µM 15.2% | [5]; [7] -5% | [5]; [8] 18% | [5]; at 50.0 µM 2.9% | [6]; [7] -23% | [6]; [8] 44%
active: [1]; at 50.0 µM 81.2% | [3]; at 50.0 µM 73.2% | [6]; at 50.0 µM 75%
